# According to article PMC7862700, “An all-to-all approach to the identification of sequence-specific readers for epigenetic DNA modifications on cytosine”:
# Key:
# Assay in all cases: DAPPL (digital affinity profiling via proximity ligation, sequencing); 10 mM Tris-HCl pH 7.5, 50 mM NaCl, 1 mM DTT, 4% glycerol, room temperature, 30 min; GST-TFs on glutathione beads, 16-mer random dsDNA library, 0.1% formaldehyde crosslink after washing; high values mean tight binding
# Conditions in all cases: protein: recombinant; tags: N-terminal GST; dsDNA, one strand shown
# ETV2 = target: T1, ETV2 (Homo sapiens, UniProt O00321 1-342)
# T1 sequence: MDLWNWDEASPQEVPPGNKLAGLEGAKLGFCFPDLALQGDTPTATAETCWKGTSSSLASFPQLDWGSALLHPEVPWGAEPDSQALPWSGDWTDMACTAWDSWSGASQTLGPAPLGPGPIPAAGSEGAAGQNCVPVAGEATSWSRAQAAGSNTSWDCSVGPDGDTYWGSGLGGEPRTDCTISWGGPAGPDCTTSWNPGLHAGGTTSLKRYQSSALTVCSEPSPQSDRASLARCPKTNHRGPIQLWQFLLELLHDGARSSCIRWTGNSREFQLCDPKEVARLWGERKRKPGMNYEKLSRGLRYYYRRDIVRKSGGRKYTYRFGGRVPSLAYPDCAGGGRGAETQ
# Outline: (§1)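 Human transcription factors carrying a GST fusion were produced in yeast, bound to glutathione beads, tagged with DNA barcodes and pooled together with a tag-only sample. Each pool was held with 200 nmole of a random double-stranded 16-mer DNA library in Tris/NaCl/DTT/glycerol buffer for 30 min at room temperature, then washed, crosslinked in 0.1% formaldehyde, proximity-ligated with BsaI/T4 ligase (1 h, 37 °C), PCR-amplified and sequenced on an Illumina NextSeq500. Binding signal is the read frequency of each hexamer for a given factor divided by its frequency in the tag-only sample.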
# ELF3 = target: T2, ELF3 (Homo sapiens, UniProt P78545 1-371)
# T2 sequence: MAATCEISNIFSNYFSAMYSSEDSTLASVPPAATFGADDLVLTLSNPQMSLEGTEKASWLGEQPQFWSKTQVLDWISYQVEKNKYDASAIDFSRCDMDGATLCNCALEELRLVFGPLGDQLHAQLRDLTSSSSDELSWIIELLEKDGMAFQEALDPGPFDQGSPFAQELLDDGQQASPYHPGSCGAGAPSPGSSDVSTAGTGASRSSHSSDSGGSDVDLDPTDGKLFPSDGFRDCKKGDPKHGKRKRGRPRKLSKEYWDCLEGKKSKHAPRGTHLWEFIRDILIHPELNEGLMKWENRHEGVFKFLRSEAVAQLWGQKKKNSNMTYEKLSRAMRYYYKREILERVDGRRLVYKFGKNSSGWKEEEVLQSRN
# Outline: as §1
# ETV1 = ETV1 (Homo sapiens, UniProt P50549 1-477)
# Chain of ETV1 (P50549 whole entry): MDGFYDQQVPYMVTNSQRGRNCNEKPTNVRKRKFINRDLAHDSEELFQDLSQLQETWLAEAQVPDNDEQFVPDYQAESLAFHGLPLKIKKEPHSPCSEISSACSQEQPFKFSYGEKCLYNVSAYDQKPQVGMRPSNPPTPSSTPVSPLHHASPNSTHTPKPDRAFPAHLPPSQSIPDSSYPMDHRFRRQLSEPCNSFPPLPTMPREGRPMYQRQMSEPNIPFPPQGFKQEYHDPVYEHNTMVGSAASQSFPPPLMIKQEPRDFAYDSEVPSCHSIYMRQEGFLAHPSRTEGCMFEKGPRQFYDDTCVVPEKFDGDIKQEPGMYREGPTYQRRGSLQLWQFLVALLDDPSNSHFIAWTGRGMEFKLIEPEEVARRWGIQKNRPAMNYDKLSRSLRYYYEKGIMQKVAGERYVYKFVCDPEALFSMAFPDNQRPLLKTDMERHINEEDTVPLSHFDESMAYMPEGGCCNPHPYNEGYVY
# Outline: as §1
# ERF = target: T3, ERF (Homo sapiens, UniProt P50548 1-548)
# T3 sequence: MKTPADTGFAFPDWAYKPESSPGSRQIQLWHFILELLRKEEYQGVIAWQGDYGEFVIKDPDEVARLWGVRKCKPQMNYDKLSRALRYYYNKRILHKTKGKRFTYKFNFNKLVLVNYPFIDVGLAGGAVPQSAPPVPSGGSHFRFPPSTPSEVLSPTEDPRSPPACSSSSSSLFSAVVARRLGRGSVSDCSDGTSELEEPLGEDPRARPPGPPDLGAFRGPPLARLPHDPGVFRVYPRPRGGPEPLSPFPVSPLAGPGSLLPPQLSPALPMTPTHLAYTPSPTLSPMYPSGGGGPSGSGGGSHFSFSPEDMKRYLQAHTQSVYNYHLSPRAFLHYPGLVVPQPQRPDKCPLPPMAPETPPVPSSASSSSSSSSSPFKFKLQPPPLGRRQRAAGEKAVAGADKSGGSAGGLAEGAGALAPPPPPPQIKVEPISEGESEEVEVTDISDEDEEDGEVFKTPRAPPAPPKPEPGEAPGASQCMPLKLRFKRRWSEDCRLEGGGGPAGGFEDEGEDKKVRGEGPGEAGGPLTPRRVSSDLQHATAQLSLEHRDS
# Outline: as §1
# ETV3L = target: T4, ETV3L (Homo sapiens, UniProt Q6ZN32 1-361)
# T4 sequence: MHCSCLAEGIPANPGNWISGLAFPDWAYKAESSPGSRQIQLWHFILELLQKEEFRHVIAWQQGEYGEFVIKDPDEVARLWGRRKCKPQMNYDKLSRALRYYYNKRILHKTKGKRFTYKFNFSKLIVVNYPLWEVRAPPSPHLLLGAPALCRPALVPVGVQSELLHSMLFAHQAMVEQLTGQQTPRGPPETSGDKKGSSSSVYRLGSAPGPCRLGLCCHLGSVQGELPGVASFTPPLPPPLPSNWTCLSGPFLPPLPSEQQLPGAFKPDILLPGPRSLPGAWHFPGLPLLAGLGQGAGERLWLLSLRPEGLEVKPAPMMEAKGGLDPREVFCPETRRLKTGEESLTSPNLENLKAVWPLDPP
# Outline: as §1
# SPDEF = target: T5, SPDEF (Homo sapiens, UniProt O95238 1-335)
# T5 sequence: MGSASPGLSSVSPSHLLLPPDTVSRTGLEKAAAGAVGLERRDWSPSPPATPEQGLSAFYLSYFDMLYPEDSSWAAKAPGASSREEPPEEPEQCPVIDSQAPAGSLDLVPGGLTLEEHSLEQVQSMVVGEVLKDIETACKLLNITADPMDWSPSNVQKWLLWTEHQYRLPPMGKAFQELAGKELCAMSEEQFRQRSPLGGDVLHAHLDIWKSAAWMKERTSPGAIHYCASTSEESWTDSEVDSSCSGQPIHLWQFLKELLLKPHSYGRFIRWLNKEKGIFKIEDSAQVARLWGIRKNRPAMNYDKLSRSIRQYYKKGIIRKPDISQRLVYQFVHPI
# Outline: as §1
# ETV7 = target: T6, ETV7 (Homo sapiens, UniProt Q9Y603 1-341)
# T6 sequence: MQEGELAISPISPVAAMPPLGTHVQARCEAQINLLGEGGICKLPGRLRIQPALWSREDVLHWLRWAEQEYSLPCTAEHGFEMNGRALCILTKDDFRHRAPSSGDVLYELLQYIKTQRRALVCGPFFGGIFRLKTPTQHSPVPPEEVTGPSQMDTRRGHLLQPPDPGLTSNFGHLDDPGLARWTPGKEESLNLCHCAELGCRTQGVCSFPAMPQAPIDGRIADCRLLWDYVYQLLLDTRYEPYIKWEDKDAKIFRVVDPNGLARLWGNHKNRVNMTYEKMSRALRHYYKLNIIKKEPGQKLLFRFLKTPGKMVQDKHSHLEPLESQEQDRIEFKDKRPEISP
# Outline: as §1
# ELF5 = target: T7, ELF5 (Homo sapiens, UniProt Q9UKW6-2 1-255)
# T7 sequence: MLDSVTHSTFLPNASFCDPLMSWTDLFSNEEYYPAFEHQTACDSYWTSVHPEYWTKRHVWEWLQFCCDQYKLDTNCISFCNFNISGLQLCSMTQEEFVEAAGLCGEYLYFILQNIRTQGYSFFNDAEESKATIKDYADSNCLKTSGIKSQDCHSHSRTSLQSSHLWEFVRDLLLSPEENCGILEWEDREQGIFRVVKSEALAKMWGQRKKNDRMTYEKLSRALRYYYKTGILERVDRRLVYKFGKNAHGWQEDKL
# Outline: as §1
# ETV6 = ETV6 (Homo sapiens, UniProt P41212 1-452)
# Chain of ETV6 (P41212 whole entry): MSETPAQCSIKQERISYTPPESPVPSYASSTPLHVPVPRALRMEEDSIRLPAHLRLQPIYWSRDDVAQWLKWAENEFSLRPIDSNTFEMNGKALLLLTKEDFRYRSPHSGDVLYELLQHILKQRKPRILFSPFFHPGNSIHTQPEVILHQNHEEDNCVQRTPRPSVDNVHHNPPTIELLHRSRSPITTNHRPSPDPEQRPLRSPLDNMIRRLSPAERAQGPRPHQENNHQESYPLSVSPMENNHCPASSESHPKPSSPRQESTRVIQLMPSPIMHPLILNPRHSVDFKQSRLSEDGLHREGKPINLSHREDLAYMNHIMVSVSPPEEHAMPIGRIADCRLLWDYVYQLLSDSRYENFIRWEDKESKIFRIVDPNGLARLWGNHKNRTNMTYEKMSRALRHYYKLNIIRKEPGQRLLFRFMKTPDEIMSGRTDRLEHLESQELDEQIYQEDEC
# Outline: as §1
sequence,measurement,setting,value
CACACC,binding signal,ETV2,"1.03 fold enrichment (6-mer frequency, TF over GST control)"
same,binding signal,ELF3,"1.02 fold enrichment (6-mer frequency, TF over GST control)"
same,binding signal,ETV1,"1.14 fold enrichment (6-mer frequency, TF over GST control)"
same,binding signal,ERF,"1.02 fold enrichment (6-mer frequency, TF over GST control)"
same,binding signal,ETV3L,"1.02 fold enrichment (6-mer frequency, TF over GST control)"
same,binding signal,SPDEF,"1.02 fold enrichment (6-mer frequency, TF over GST control)"
same,binding signal,ETV7,"1.01 fold enrichment (6-mer frequency, TF over GST control)"
same,binding signal,ELF5,"1.03 fold enrichment (6-mer frequency, TF over GST control)"
same,binding signal,ETV6,"1.01 fold enrichment (6-mer frequency, TF over GST control)"
